Test: basal 3T3-L1 adipocyte mitochondrial potential changes, profiling panel, cell-based, JC-1 fluorescence, 3T3-L1 adipocytes, 24 h, 100 nL compound (AID 1168); note: test concentration not given here
Details: JC-1 mitochondrial fluorescence, higher = more signal, called active from +8 up or from −8 down

z-score, inactive:
COCCOC(=O)N1C(=O)[C@@]2(c3cc(C#Cc4ccc(OC)cc4)ccc31)[C@H](c1ccc(OCCO)cc1)N1[C@H](c3ccccc3)[C@H](c3ccccc3)OC(=O)[C@H]1[C@@H]2C(=O)NC[C@H](O)c1ccccc1 1.67
CC1CC/C=C\[C@H]2OC34C=CCN(Cc5ccccc5)C(=O)[C@H]3N(CCCCCCO)C(=O)[C@@H]4C2C(=O)O1 (stereo partly specified) -0.0479
[N-]=[N+]=Nc1ccccc1[C@@H]1OC(c2ccc(OCCCO)cc2)=N[C@]1(CCS(=O)(=O)c1ccccc1)C(=O)NCC(O)CO (stereo partly specified) -0.199
COC(=O)[C@@]1(Cc2ccccc2)[C@H]2c3cc(C(=O)N(C)C)n(CCSC(=N)N)c3C[C@H]2CN1C(=O)c1ccccc1 -1.1
CC(C)[Si](C#CCCc1ccccc1)(O[C@H](c1ccccc1)c1cn(Cc2ccccc2)nn1)C(C)C -0.979
O=C(NCc1ccc(F)cc1)[C@H]1C[C@H]2C(=O)N3CCC[C@H]3C(=O)N2[C@H]1c1ccc(O)cc1 0.811
COC(=O)[C@]1(Cc2ccccc2)N=C(c2ccc(OCCCO)cc2)O[C@@H]1c1ccccc1CN=[N+]=[N-] -0.876
CC(C)C[C@@H]1NC(=O)[C@@H]2C[C@H](C(=O)NCCCCCCNC(=O)CS)[C@H](c3cccc(OCCO)c3)N2C1=O -0.185
O=C1O[C@@H](c2ccccc2)[C@@H](c2ccccc2)N2[C@@H](c3ccc(OCCO)cc3)[C@]3(C(=O)Nc4ccc(C#CCCO)cc43)[C@@H](C(=O)O)[C@H]12 -0.382
CCCC[C@H]1C[C@@H]1[C@@H]1N(C(C)=O)[C@H](c2cccc(OC)c2)CC12CC2 0.546
C=C(COC)/C(=C/C[C@@H](OC(C)=O)c1ccccc1OCCO)c1cnc2ccccc2c1 -0.433
CN(C)CCCNC(=O)[C@@]1(C)c2ccccc2C(=O)N(Cc2ccc(OC(F)(F)F)cc2)[C@H]1c1ccc(CO)cc1 -0.422
C=CC[C@]1(C(=O)NCC(O)CO)COC(c2ccc(OCCCO)cc2)=N1 (stereo partly specified) -0.604
C=CCC(OC(C)=O)[C@@H]1[C@@H](N(Cc2cccc3ccccc23)C(=O)c2ccc(-c3ccccc3)cc2)c2cc(OCCCO)ccc2N1C(=O)Cc1ccc2ccccc2c1 (stereo partly specified) -0.407
CCCCCC1=C2CNC(CC(C)C)(C(=O)OC)C=C2C(C)C1=O (stereo unspecified) -1.21
CN1C(=O)[C@@H]2[C@@H](CC(COc3ccccc3)=C3[C@@H](CCc4ccccc4)OB(O)C[C@@H]32)C1=O -0.0562
COC(=O)[C@@]1(Cc2ccc(OC)cc2)[C@H]2c3cc(C(=O)N4CCCC4)n(Cc4ccc(C(F)(F)F)nc4)c3C[C@H]2CN1C(=O)c1ccccc1 -1.59
C=CCC(OC(C)=O)[C@@H]1[C@@H](N(Cc2cc3ccccc3o2)C(=O)Cc2ccc(OC)cc2)c2cc(OCCCO)ccc2N1C(=O)c1ccc2ccccc2n1 (stereo partly specified) -0.106
[N-]=[N+]=Nc1ccccc1[C@@H]1OC(c2ccc(OCCCO)cc2)=N[C@]1(Cc1ccccc1)C(=O)NCCN1CCOCC1 -0.0447
COc1ccc(C(=O)Nc2cccc(CN3C(=O)[C@]4(O[C@H](CC(=O)N5Cc6ccccc6C[C@H]5CO)[C@@H]([Si](C)(C)c5ccc(OC)cc5)[C@@H]4C)c4ccccc43)c2)cc1 -0.458
C=CCN1C(=O)[C@@]2(O[C@@H](CCn3cc([C@H](O)c4ccccc4)nn3)[C@H]([Si](C)(C)c3ccc(OC)cc3)[C@H]2C)c2cc(N3C(=O)c4cccc5cccc3c45)ccc21 -0.127
CC(C)(C)N1CC=CC23O[C@@H]4/C=C\CCCOC(=O)C4[C@H]2C(=O)N(CCCCCO)[C@@H]3C1=O (stereo partly specified) 0.186
CN(C)CCCC[C@@H]1NC(=O)[C@@H]2C[C@H](C(=O)NCCCCCCNC(=O)CS)[C@H](c3ccc(O)cc3)N2C1=O 0.207
CC1CC/C=C\[C@H]2OC34C=CCN(CCN5CCOCC5)C(=O)[C@H]3N(CCCO)C(=O)[C@@H]4C2C(=O)O1 (stereo partly specified) -0.711
COc1ccccc1CN1C(=O)c2ccccc2[C@](Cc2ccccc2I)(C(=O)NCC(C)C)[C@@H]1c1ccc(CO)cc1 -0.808
COCC(=C=CC[C@H](O)c1ccccc1OCCO)C[C@H](O)COCc1ccccc1 -0.437
O=C(NC1CC1)[C@@H]1c2ccccc2C(=O)N(Cc2ccc(OC(F)(F)F)cc2)[C@H]1c1ccc(CO)cc1 0.379
O=C1C2C=CC(C(O)c3c(F)cccc3Cl)N(Nc3ccc([N+](=O)[O-])cc3)C2C(=O)N1c1ccccc1 (stereo unspecified) -1.26
C[C@@H]1NC(=O)C([C@@H](C)OCc2ccccc2)NC(=O)[C@@]23C(=O)N[C@@H](Cc4ccccc4)C2[C@H](C)[C@@]2(C)O[C@H]2C3/C=C/C/C=C\CNC1=O (stereo partly specified) 0.782
CC1CC/C=C\[C@H]2OC34C=CCN(c5ccc(Cl)cc5)C(=O)[C@H]3N(CCCCCCO)C(=O)[C@]4(C)C2C(=O)O1 (stereo partly specified) 0.115
CC1=C([C@H](O)CCc2ccccc2)[C@H](CO)n2c(=O)n(-c3ccccc3)c(=O)n2C1 0.603
CCOC(=O)C[C@H]1[C@H](OC(=O)Cc2ccc3c(c2)OCO3)[C@@H](NC(=O)Cc2ccc(OC)cc2)c2cc(OCCCO)ccc2N1C(=O)Cc1ccc(OC)cc1 0.376
COc1ccc(C(O)C2C=CC3C(=O)NC(=O)C3N2Nc2ccc(Cl)cc2Cl)c2ccccc12 (stereo unspecified) 0.564
C=C1C(=O)C=C2CN(C(=O)c3ccccc3)[C@@](Cc3ccc(OC)cc3)(C(=O)OC)[C@@H]12 -1.02
COC(=O)[C@@]1(Cc2ccccc2)[C@H]2c3cc(C(=O)N(C)C)n(Cc4ccc(S(C)(=O)=O)cc4)c3C[C@H]2CN1C(=O)c1ccccc1 -1.06
CCCNC(=O)[C@@]1(c2ccc([N+](=O)[O-])cc2)CC(=O)N(C(C)C)[C@@H]1c1ccc(CO)cc1 -0.584

Reference: PubChem BioAssay
